For five compounds, composite z-score, z-score and composite Z-score results are on record in PubChem BioAssay.

Assay [1] relates to Human papillomavirus type 1a protein E7 (residues 44-93). Description: HPV1a E7 fragment binders on microarrays, primary screen, biochemical, small-molecule microarray, residues 44-93, 635 nm fluorescence (AID 1108).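 Also: E7 fragment applied at 1 µg/mL in TBST for 1 h at 4 C; score combines spot fluorescence with its signal to noise ratio.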 The following applies: small-molecule microarray binding, fluorescence 635 nm; higher = more signal.
Assay [2] can be described thus: modulators of HCV replicon luciferase signal, primary screen, HCV replication inhibitor project, Huh7 cells, luciferase reporter (AID 1109).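 Also: huh7 hepatoma cells harbouring a luciferase neomycin HCV replicon reporter; luciferase luminescence as measure of HCV replicon replication; test concentration not given here.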 The following applies: 48 h, higher = more signal.
Assay [3] has as its target Left-right determination factor 2 (Homo sapiens) (UniProt O00292). The assay is described as follows: LEFTY2 binders on small-molecule microarrays, primary screen, biochemical, small-molecule microarray, 635 nm fluorescence scan (AID 1110). The following applies: LEFTY2 binding, higher = more signal.
Assay [4] deals with Calmodulin-1 (Homo sapiens) (UniProt P0DP23). The assay is described as follows: CALM1 binders on microarrays, EGTA buffer, profiling panel, biochemical, small-molecule microarray, Cy5-labelled CALM1 (AID 1111).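 Also: labelled calmodulin applied in Tris saline Tween buffer holding calcium plus EGTA and DTT.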 The following applies: Cy5-CALM1 binding fluorescence, higher = more signal.
Assay [5] shares this target. Description: calcium-bound CALM1 binders on microarrays, profiling panel, artefact control for SMM control-protein annotation, biochemical, small-molecule microarray, Cy5-labelled CALM1, plus calcium (AID 1112).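 Also: score merges spot fluorescence with signal to noise from triplicate slides.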 Particulars: Cy5-CALM1 binding fluorescence, higher = more signal.
Assay [6] can be described thus: small-molecule microarray binders of probe aWnt5a, primary screen, biochemical, biotinylated probe, 635/667 nm fluorescence (AID 1113).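 Also: score merges 667 nm fluorescence intensity with signal-to-noise per printed feature.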 Particulars: higher = more signal.
Assay [7] is described as follows: small-molecule microarray binders of probe aShh, primary screen, biochemical, biotinylated probe, 635/667 nm fluorescence (AID 1114).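 Also: probe is biotin-labelled aShh protein from a stem cell growth factor screen; measures binding of labelled protein to compounds printed on the slide; score merges feature fluorescence at 667 nm with signal-to-noise.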 Particulars: higher = more signal.
Assay [8] is described as follows: small-molecule microarray binders of probe aNog, primary screen, biochemical, biotinylated probe, 635/667 nm fluorescence (AID 1115).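 Also: probe is biotinylated aNog protein used at 0.15 µg/mL for 1 h at 4 C; z-score combines 667 nm fluorescence of each spot with its signal to noise.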 Particulars: higher = more signal.
Assay [9] deals with Torsin-1A-interacting protein 1 (Homo sapiens) (UniProt Q5JTV8). The assay is described as follows: LAP1 binders from COS7 cell lysate, primary screen, small-molecule microarray, 635/667 nm fluorescence (AID 1116). Particulars: COS7-hLAP1 lysate binding, 635 nm fluorescence, higher = more signal.
The target of assay [10] is Alpha-bungarotoxin (Bungarus multicinctus) (UniProt P60615). The assay is described as follows: alpha-bungarotoxin binders on microarray, profiling panel, artefact control for SMM control protein annotation, biochemical, small-molecule microarray, Alexa647 label, 635/667 nm fluorescence (AID 1117). The following applies: alpha-BTX-A647 binding fluorescence, higher = more signal.

The next assay addresses Albumin (Bos taurus) (UniProt P02769). The assay is described as follows: bovine serum albumin binders on microarray, profiling panel, artefact control for SMM control protein annotation, biochemical, small-molecule microarray, Alexa647 label, 635/667 nm fluorescence (AID 1118).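 Also: score merges 667 nm emission intensity and signal-to-noise per printed compound spot.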 The following applies: BSA-A647 binding, fluorescence 635 nm, higher = more signal.
Assay [11] is described as follows: small-molecule microarray binders of probe aXIP, primary screen, biochemical, NeuroSMM set, 635/667 nm fluorescence (AID 1119).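 Also: probe is the protein aXip251-270 applied at 1 µg/mL to compound-printed slides; binding of probe to printed compounds measured as 667 nm fluorescence plus signal to noise.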 The following applies: higher = more signal, called active from +8 up or from −8 down.
The nature of assay [12]: small-molecule binders of probe aNOTCH3, primary screen, biochemical, small-molecule microarray, 635/667 nm fluorescence (AID 1120).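 Also: probe is a biotin-tagged antibody raised against NOTCH3 rather than NOTCH3 protein; score merges spot fluorescence near 667 nm with spot signal to noise.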 Particulars: higher = more signal.
Assay [13] is described as follows: small-molecule binders of probe aNOTCH2, primary screen, biochemical, small-molecule microarray, 635/667 nm fluorescence (AID 1121).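 Also: score merges feature fluorescence read at 667 nm with its signal to noise.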 Particulars: higher = more signal.
Assay [14] deals with Carbonic anhydrase 2 (Homo sapiens) (UniProt P00918). Description: CAII small-molecule binders, profiling panel, biochemical, small-molecule microarray, Alexa647-labelled CAII (AID 1122). The following applies: CAII-A647 binding fluorescence, higher = more signal.
Assay [15] can be described thus: COS7 lysate on small-molecule microarray, probe aHis, 635 nm (AID 1123).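 Also: z-score combines 667nm fluorescence intensity with signal-to-noise per printed compound spot.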 The following applies: COS7 cell lysate, fluorescence, higher = more signal.
Assay [16] is described as follows: compound binding in COS7 lysate, probe aLAP1, primary screen, cell lysate, small-molecule microarray (AID 1124).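 Also: lysate comes from COS7 cells expressing LAP1 and is applied at 0.3 µg/mL; score merges spot fluorescence near 667 nm with signal-to-noise over triplicate slides.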 Particulars: probe aLAP1, fluorescence, higher = more signal.
In a further assay the test system is Sam68 (KHDRBS1). Description: Sam68 small-molecule binders, primary screen, biochemical, small-molecule microarray, 635 nm fluorescence (AID 1125).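 Also: score merges 667 nm channel intensity with signal to noise over triplicate slides.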 The following applies: small-molecule microarray binding, higher = more signal.
Assay [17] relates to Chordin-like protein 2 (CHRDL2). The assay is described as follows: CHRDL2 small-molecule binders, primary screen, biochemical, small-molecule microarray, 635 nm fluorescence (AID 1126).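 Also: printed compound slides probed with Chrdl2 protein at 4 µg/mL for 1 h at 4 C; score merges 667 nm emission intensity with signal to noise over three replicate slides.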 Particulars: small-molecule microarray binding, fluorescence 635 nm; higher = more signal.
The target in assay [18] is Concanavalin-A (Canavalia ensiformis) (UniProt P02866). Description: ConA small-molecule binders, primary screen, artefact control for SMM control protein annotation, biochemical, small-molecule microarray, Alexa647 label, 635 nm (AID 1127).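 Also: z combines 667 nm emission intensity with signal-to-noise across three replicate slides.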 The following applies: ConA-A647 binding fluorescence, higher = more signal.

Active and inactive are the calls of the source.

Sequence of Concanavalin-A (Canavalia ensiformis) (P02866 whole entry, looked up): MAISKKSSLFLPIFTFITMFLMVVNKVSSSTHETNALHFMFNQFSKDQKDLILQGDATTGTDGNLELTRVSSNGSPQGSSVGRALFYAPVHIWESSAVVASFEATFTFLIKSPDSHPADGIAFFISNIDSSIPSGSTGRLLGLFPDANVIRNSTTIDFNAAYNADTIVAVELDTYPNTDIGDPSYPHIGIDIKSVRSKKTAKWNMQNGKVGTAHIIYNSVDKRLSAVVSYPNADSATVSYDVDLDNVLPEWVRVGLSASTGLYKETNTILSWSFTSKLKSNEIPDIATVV
Sequence of Left-right determination factor 2 (Homo sapiens) (O00292 whole entry, looked up): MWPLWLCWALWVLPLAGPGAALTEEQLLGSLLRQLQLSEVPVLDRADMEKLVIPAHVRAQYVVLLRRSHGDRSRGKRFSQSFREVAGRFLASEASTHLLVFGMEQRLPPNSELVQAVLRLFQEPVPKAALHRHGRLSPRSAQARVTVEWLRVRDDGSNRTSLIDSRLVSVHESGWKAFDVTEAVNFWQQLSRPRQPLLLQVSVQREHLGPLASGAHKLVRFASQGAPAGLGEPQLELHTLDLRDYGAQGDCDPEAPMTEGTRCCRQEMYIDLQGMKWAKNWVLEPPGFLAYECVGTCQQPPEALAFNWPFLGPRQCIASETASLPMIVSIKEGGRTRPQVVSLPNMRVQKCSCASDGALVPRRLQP
Sequence of Torsin-1A-interacting protein 1 (Homo sapiens) (Q5JTV8 whole entry, looked up): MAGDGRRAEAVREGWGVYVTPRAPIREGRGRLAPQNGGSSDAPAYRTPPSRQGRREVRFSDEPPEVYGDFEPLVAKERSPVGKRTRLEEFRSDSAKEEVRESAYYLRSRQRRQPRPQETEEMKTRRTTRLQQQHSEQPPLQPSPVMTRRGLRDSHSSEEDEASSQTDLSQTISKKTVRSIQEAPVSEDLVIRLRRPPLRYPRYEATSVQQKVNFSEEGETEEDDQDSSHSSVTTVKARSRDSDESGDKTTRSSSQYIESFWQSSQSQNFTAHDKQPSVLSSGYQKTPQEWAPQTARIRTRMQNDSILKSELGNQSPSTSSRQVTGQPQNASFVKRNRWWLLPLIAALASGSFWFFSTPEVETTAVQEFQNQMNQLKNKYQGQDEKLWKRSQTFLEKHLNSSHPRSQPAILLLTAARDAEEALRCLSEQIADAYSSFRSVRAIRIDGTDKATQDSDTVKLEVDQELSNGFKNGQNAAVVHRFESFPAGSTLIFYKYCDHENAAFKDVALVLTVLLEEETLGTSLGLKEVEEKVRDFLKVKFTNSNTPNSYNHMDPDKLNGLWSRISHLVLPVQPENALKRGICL
Sequence of Alpha-bungarotoxin (Bungarus multicinctus) (P60615 whole entry, looked up): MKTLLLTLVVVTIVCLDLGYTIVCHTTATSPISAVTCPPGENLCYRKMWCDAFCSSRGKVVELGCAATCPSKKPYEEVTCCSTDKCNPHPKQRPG
Sequence of Albumin (Bos taurus) (P02769 whole entry, looked up): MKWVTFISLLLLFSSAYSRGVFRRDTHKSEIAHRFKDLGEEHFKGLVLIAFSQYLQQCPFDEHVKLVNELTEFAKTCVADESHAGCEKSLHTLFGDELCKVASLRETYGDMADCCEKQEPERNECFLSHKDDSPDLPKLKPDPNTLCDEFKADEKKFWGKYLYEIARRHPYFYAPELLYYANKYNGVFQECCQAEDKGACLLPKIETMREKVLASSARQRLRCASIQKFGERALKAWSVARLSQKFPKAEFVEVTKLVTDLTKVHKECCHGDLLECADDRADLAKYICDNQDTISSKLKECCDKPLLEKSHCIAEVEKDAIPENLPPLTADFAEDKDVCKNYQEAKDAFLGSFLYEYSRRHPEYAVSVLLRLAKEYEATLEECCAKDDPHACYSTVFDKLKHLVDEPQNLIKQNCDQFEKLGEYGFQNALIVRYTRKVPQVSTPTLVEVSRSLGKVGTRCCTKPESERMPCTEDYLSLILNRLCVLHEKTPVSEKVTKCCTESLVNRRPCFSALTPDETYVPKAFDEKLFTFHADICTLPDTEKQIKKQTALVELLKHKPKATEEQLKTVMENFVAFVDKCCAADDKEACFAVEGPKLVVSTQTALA

As for `C=C(COC)/C(=C/C[C@@H](OC(C)=O)c1ccc(CO)o1)c1cc(C(=O)OC)ccc1OC`, the composite z-score in [1] was 0.531; in assay [3] it was -0.0379; in assay [4] it was -0.177; in assay [5] it was -0.9; in assay [6], -0.096; in assay [7], 0.479. Also, the composite z-score in [8] is 0.184; in assay [9] it was -0.315; in [10] it was 0.202; with Albumin (Bos taurus), -0.418; in [12], -0.0647; in [13], -0.133. Also, the composite z-score in [14] is 0.579; in [15], 0.694; in [16] it was 0.662; with Sam68 (KHDRBS1) it was 0.246; in [17] it was -0.228; in [18], 0.581. Also, in assay [2], the z-score was -1.45. In assay [11], the composite Z-score is 0.615 (inactive).

Take `COC(=O)C(CC#Cc1ccc2c(c1)[C@]1(C(=O)N2)[C@H](c2ccc(O)cc2)N2[C@H](c3ccccc3)[C@H](c3ccccc3)OC(=O)[C@H]2[C@@H]1C(=O)N1CCCCCCC1)C(=O)OC`: the composite z-score in assay [1] amounted to 1.36; in [3], 0.65; in assay [4], 2.75; in assay [5], 1.64; in assay [6], 0.593; in assay [7] it was 1.03. In addition, the composite z-score is 2.58 in [8]; 3.87 in assay [9]; 2.18 in [10]; 0.631 in the assay with Albumin (Bos taurus); 1.29 in assay [12]; -0.0586 in [13]. Moreover, the composite z-score in assay [14] amounted to 0.816; in [15], 2.46; in [16], 1.18; in the assay with Sam68 (KHDRBS1), 1.29; in [17], 1.13; in assay [18] it was 1.14. The z-score in assay [2] was -1.69. For the same compound, in assay [11], the composite Z-score was 1.71 (inactive).

For `CC(C)CCC[C@@H](C)[C@H]1CC[C@@]2(C)C3=C(CC[C@]12C)[C@@]1(C)CC[C@H](OC(=O)c2ccccc2)C(C)(C)C1CC3` (stereo not given in full), the composite z-score in assay [1] was 0.359; in assay [3] it was 0.593; in [4] it was -0.0989; in [5] it was -0.647; in assay [6], -0.124; in assay [7] it was -0.414. For the same compound, the composite z-score is -0.0252 in assay [8]; -0.251 in assay [9]; 0.261 in assay [10]; 0.181 in the assay with Albumin (Bos taurus); -0.0074 in assay [12]; -0.181 in assay [13]. Also, the composite z-score in assay [14] was -0.103; in assay [15], 0.275; in assay [16], -0.0606; with Sam68 (KHDRBS1) it was 0.248; in assay [17], 0.418; in [18], 0.115. For the same compound, the z-score in assay [2] was -0.313. Also, the composite Z-score in assay [11] was 0.115 (inactive).

Turning to `CCCNC(=O)[C@@]1(Sc2ccc(C)cc2)CC(=O)N(C2CCCCC2)[C@@H]1c1ccc(CO)cc1I`, the composite z-score is 0.0411 in [1]; -0.153 in assay [3]; 1.42 in assay [4]; 0.86 in assay [5]; -0.0242 in assay [6]; 0.768 in assay [7]. The composite z-score in assay [8] is 0.757; in assay [9] it was 0.982; in assay [10], 0.231; with Albumin (Bos taurus), 0.207; in assay [12], -0.147; in [13], -0.132. Further, the composite z-score in [14] was 0.439; in assay [15], 1.47; in [16], 0.207; with Sam68 (KHDRBS1), 0.65; in [17], -0.501; in [18], 0.298. Further, the z-score in assay [2] is -2.45. In assay [11], the composite Z-score was 0.73 (inactive).

On to `COc1ccc(C#Cc2ccc3c(c2)[C@]2(C(=O)N3)[C@H](C(=O)N3CCCCCCC3)[C@H]3C(=O)O[C@H](c4ccccc4)[C@H](c4ccccc4)N3[C@@H]2c2ccc(O)cc2)cc1`, for which the composite z-score turned out to be 0.871 in [1]; 0.536 in assay [3]; 1.51 in assay [4]; 0.426 in assay [5]; 0.19 in assay [6]; 0.162 in assay [7]. The composite z-score in [8] is 2.3; in assay [9] it was 2.85; in [10], 1.22; with Albumin (Bos taurus), 0.796; in [12], 0.888; in [13] it was 0.0488. Moreover, the composite z-score turned out to be 0.594 in assay [14]; 2.9 in assay [15]; 1.25 in assay [16]; 1.3 in the assay on Sam68 (KHDRBS1); 0.573 in assay [17]; 0.977 in assay [18]. The z-score in assay [2] is -0.764. The composite Z-score in [11] is 4.74 (inactive).
